Source: PubChem BioAssay (Tox21)
Records with an inconclusive call do not appear. Calls of active or inactive are those of the source. Unless noted, the call rests on the fitted dose curve; in most records, active means well fitted curve in the direction sought with a large enough effect in the repeat runs; inconclusive means weak or mixed curves; inactive means no such curve, though single readings can be large; an effect the other way counts as inactive or inconclusive.

Columns and labels:
[1] = qHTS assay to identify aromatase inhibitors - cell viability counter screen (AID 743084);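 further: cells stimulated with testosterone during compound exposure; nearly all actives have a fitted effect of over 55% in size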
[2] = biological target: Aryl hydrocarbon receptor (Homo sapiens) (UniProt P35869); assay: qHTS assay to identify small molecule that activate the aryl hydrocarbon receptor (AhR) signaling pathway (AID 743085); further: nearly all actives have a fitted effect of over 15% in size; further: potency means the concentration at half of the fitted maximal effect;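 on activation: HG2L7.5c1 human HepG2 liver cells with stably integrated DRE-driven firefly reporter; series mostly up to about 70 µM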
Procedure, shortened: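 Stably transfected human liver carcinoma cells (HG2L7.5c1; 20 DRE-firefly luciferase) were incubated 5 h, dosed, and kept 24 h at 37C. Agonism was scored from increased luciferase luminescence.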

[3] = qHTS assay to identify small molecule that activate the aryl hydrocarbon receptor (AhR) signaling pathway - cell viability counter screen (AID 743086);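 further: HepG2 liver cells carrying the AhR DRE luciferase reporter; series mostly up to about 70 µM; nearly all actives have a fitted effect of over 45% in size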
Procedure, shortened: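 HepG2-AhR-luc (HG2L7.5c1) cells, 4000/well, treated 24 h at 37 C with compound; viability measured as CellTiter-Fluor fluorescence after 30 min in the same wells as the luciferase read.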

[4] = biological target: Peroxisome proliferator-activated receptor gamma (Homo sapiens) (UniProt P37231); assay: qHTS assay to identify small molecule agonists of the peroxisome proliferator-activated receptor gamma (PPARg) signaling pathway (AID 743094; active means well fitted activation curve with a large enough effect in the signal ratio in the repeat runs, not every such curve was filed as active; the % refers to the signal ratio)
Procedure, shortened: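 Cells from the PPARg UAS-bla HEK293H line are plated and incubated 5 h at 37C. Compounds in DMSO are pinned in and left 17 h at 37C. LiveBLAzer B/G substrate is then added for 1 h at room temperature before fluorescence is measured.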

[5] = biological target: Peroxisome proliferator-activated receptor gamma (Homo sapiens) (UniProt P37231); assay: qHTS assay to identify small molecule antagonists of the peroxisome proliferator-activated receptor gamma (PPARg) signaling pathway (AID 743191; calls by dose curve; further: series mostly up to about 63 µM; nearly all actives have a fitted effect of over 30% in size)
Procedure, shortened: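 GeneBLAzer PPARg UAS-bla HEK293H cells, 5 h post-plating, exposed to compounds 17 h at 37C. LiveBLAzer B/G FRET substrate added for 1 h at room temperature; beta-lactamase reporter read by fluorescence intensity.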

[6] = qHTS assay to identify small molecule antagonists of the peroxisome proliferator-activated receptor gamma (PPARg) signaling pathway - cell viability counter screen (AID 743194); further: nearly all actives have a fitted effect of over 55% in size
Procedure, shortened: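 Cytotoxicity counter screen in PPARg-bla HEK293H cells, same wells as reporter assay. Compounds plus 50 nM rosiglitazone (final) for 17 h at 37 C, then viability read by CellTiter-Glo luminescence.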

[7] = qHTS assay for small molecule agonists of the antioxidant response element (ARE) signaling pathway (AID 743202; active means well fitted activation curve with a large enough effect in the signal ratio in the repeat runs, not every such curve was filed as active; the % refers to the signal ratio)
Procedure, shortened: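 HepG2 ARE-bla reporter line, 2,000 cells/well; 5 h preincubation 37 C/5% CO2; compound (DMSO) 16 h 37 C; B/G FRET substrate 2 h RT; fluorescence intensity.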

[8] = qHTS assay for small molecule agonists of the antioxidant response element (ARE) signaling pathway - cell viability counter screen (AID 743203; calls by dose curve; further: nearly all actives have a fitted effect of over 55% in size)
Procedure, shortened: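 Cytotoxicity was tested in parallel with the ARE reporter screen. ARE-bla HepG2 cells were exposed to compounds for 16 hrs, and viability was taken from CellTiter-Glo luminescence.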

[9] = qHTS assay for small molecule activators of the heat shock response signaling pathway - cell viability counter screen (AID 743209); further: nearly all actives have a fitted effect of over 50% in size
Procedure, shortened: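 Cytotoxicity counter screen run in parallel with the HSE beta-lactamase reporter, using the same wells. HeLa HSE-bla cells received compound for 5 h at 37 C; ATP-based CellTiter-Glo luminescence was measured after 30 min at room temperature.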

[10] = qHTS assay for small molecule activators of the heat shock response signaling pathway (AID 743210; active means well fitted activation curve with a large enough effect in the signal ratio in the repeat runs, with a control signal flat, not every such curve was filed as active; the % refers to the signal ratio;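 further: HeLa cells with beta-lactamase reporter driven by heat shock elements; series mostly up to about 63 µM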)
Procedure, shortened: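 Beta-lactamase reporter read-out: FRET substrate fluorescence after 2.5 h at RT, following 5 h compound treatment at 37 C of HeLa cells carrying HSE-driven bla reporter; quantitative HTS format.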

[11] = qHTS assay to identify small molecule agonists of the peroxisome proliferator-activated receptor delta (PPARd) signaling pathway - cell viability counter screen (AID 743211); further: nearly all actives have a fitted effect of over 55% in size
Procedure, shortened: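 In the same wells used for beta-lactamase reporter measurement, cytotoxicity is scored by CellTiter-Glo. HEK293H PPARd-bla cells receive compound for 17 h at 37C following a 5 h settling period.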

[12] = qHTS assay to identify small molecule antagonists of the peroxisome proliferator-activated receptor delta (PPARd) signaling pathway - cell viability counter screen (AID 743213); further: nearly all actives have a fitted effect of over 50% in size
Procedure, shortened: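 Viability counter-screen, qHTS format: PPARd-bla HEK293H, L165041 300 nM final, 17 h compound exposure at 37 C, CellTiter-Glo luminescence after 30 min RT.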

[13] = biological target: Bile acid receptor (Homo sapiens) (UniProt Q96RI1); assay: qHTS assay to identify small molecule antagonists of the farnesoid-X-receptor (FXR) signaling pathway (AID 743217; active means well fitted inhibition curve with a large enough effect in the signal ratio in the repeat runs, not every such curve was filed as active; the % refers to the signal ratio)
Procedure, shortened: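 Cells carrying a UAS-driven beta-lactamase reporter (GeneBLAzer FXR-UAS-bla HEK 293T) were plated and rested 5 h at 37 °C. Compounds in DMSO were added alongside chenodeoxycholic acid agonist at 50 uM final and left 16 h at 37 °C before FRET substrate readout.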

[14] = qHTS assay to identify small molecule agonists of the farnesoid-X-receptor (FXR) signaling pathway - cell viability counter screen (AID 743218); further: nearly all actives have a fitted effect of over 45% in size
Procedure, shortened: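 Cells were seeded, left 5 h at 37 C and 5% CO2, then dosed with compound in DMSO for 16 h. After the beta-lactamase FRET read, CellTiter-Glo was added and luminescence measured 30 min later.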

[15] = biological target: Bile acid receptor (Homo sapiens) (UniProt Q96RI1); assay: qHTS assay to identify small molecule agonists of the farnesoid-X-receptor (FXR) signaling pathway (AID 743220; active means well fitted activation curve with a large enough effect in the signal ratio in the repeat runs, not every such curve was filed as active; the % refers to the signal ratio)
Procedure, shortened: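 FXR-UAS-bla HEK 293T cells carrying a UAS-driven beta-lactamase reporter were plated for 5 h at 37C/5% CO2, then exposed to DMSO-dissolved Tox21 10K compounds for 16 h at 37C. A LiveBLAzer B/G FRET substrate was loaded for 2 h at room temperature before fluorescence reading.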

[16] = qHTS assay to identify small molecule antagonists of the farnesoid-X-receptor (FXR) signaling pathway - cell viability counter screen (AID 743221; active means well fitted cell-killing curve with a large enough effect in the repeat runs, not every such curve was filed as active; further: nearly all actives have a fitted effect of over 50% in size)
Procedure, shortened: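 Here viability was scored by luminescence after CellTiter-Glo addition to wells already read for beta-lactamase. Prior treatment: compound plus CDCA (50 uM final), 16 h, 37 C, HEK 293T FXR-bla cells.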

[17] = biological target: Vitamin D3 receptor (Homo sapiens) (UniProt P11473); assay: qHTS assay to identify small molecule agonists of the vitamin D receptor (VDR) signaling pathway (AID 743222; calls by dose curve)
Procedure, shortened: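 Cells carrying a VDR-driven beta-lactamase reporter are seeded at 2,000 per well and rested 4 h. Compounds in DMSO are added for 16 h at 37C, and FRET substrate fluorescence is measured after 2 h at room temperature.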

[18] = biological target: Vitamin D3 receptor (Homo sapiens) (UniProt P11473); assay: qHTS assay to identify small molecule antagonists of the vitamin D receptor (VDR) signaling pathway (AID 743223; active means well fitted inhibition curve with a large enough effect in the signal ratio in the repeat runs, not every such curve was filed as active; the % refers to the signal ratio)
Procedure, shortened: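 Inhibition of agonist-driven VDR signalling is scored in VDR-bla cells: 3 nM final 1alpha,25-dihydroxyvitamin D3 plus compound, 16 h at 37C, then beta-lactamase detection by FRET substrate fluorescence after 2 h.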

[19] = biological target: Peroxisome proliferator-activated receptor delta (Homo sapiens) (UniProt Q03181); assay: qHTS assay to identify small molecule agonists of the peroxisome proliferator-activated receptor delta (PPARd) signaling pathway (AID 743212; calls by dose curve)
Procedure, shortened: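 Read-out: beta-lactamase FRET fluorescence after 2 h room-temperature incubation with LiveBLAzer B/G substrate. Cells were HEK293H carrying a UAS-bla reporter for PPARd, treated at 37 C with DMSO-dissolved compounds.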

[20] = biological target: Peroxisome proliferator-activated receptor delta (Homo sapiens) (UniProt Q03181); assay: qHTS assay to identify small molecule antagonists of the peroxisome proliferator-activated receptor delta (PPARd) signaling pathway (AID 743215; active means well fitted inhibition curve with a large enough effect in the signal ratio in the repeat runs, not every such curve was filed as active; the % refers to the signal ratio;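 further: cells stimulated with agonist L165041 at 300 nM final during compound exposure; series mostly up to about 62 µM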)
Procedure, shortened: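 Cells: HEK293H with a UAS-driven beta-lactamase reporter responsive to PPARd. Compounds were co-added with L165041 (300 nM, final) and incubated 17 h at 37 C before a 2 h room-temperature FRET substrate step and fluorescence reading.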
On the % scale 0 is the no-effect control and ±100 the full control effect.

Chain of Peroxisome proliferator-activated receptor delta (Homo sapiens) (Q03181 whole entry, looked up): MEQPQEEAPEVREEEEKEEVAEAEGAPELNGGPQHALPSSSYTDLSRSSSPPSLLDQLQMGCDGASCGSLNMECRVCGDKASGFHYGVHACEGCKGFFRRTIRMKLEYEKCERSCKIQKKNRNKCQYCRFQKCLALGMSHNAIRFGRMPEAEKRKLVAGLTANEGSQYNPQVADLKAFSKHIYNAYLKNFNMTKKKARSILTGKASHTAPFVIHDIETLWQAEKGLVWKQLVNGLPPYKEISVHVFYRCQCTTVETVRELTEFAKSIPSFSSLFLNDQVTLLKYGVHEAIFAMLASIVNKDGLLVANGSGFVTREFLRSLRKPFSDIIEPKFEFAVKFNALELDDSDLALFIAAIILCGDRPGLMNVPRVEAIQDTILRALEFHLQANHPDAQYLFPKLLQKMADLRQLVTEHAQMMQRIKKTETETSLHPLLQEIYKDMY
Chain of Vitamin D3 receptor (Homo sapiens) (P11473 whole entry, looked up): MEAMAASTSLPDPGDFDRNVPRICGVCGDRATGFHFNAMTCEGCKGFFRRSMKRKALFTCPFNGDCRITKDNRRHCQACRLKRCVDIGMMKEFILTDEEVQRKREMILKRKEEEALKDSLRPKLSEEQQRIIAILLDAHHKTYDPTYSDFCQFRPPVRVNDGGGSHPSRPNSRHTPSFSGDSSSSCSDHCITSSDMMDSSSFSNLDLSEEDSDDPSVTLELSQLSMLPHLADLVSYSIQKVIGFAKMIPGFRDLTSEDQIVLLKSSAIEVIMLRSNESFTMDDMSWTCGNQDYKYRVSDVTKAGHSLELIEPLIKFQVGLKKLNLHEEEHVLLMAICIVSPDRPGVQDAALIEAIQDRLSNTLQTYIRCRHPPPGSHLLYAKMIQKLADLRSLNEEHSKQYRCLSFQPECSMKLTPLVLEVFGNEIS
Chain of Bile acid receptor (Homo sapiens) (Q96RI1 whole entry, looked up): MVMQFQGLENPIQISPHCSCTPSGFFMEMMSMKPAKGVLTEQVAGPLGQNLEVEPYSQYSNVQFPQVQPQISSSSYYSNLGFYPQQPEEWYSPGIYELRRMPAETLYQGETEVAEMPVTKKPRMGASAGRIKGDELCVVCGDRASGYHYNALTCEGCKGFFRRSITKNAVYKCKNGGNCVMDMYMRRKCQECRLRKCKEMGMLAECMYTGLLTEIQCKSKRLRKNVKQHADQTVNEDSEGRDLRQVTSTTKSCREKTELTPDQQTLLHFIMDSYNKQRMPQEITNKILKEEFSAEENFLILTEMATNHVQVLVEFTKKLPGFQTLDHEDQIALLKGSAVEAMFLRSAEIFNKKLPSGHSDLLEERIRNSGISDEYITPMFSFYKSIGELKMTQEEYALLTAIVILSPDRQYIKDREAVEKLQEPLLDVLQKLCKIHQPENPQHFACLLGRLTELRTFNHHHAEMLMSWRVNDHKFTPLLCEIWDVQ
Chain of Aryl hydrocarbon receptor (Homo sapiens) (P35869 whole entry, looked up): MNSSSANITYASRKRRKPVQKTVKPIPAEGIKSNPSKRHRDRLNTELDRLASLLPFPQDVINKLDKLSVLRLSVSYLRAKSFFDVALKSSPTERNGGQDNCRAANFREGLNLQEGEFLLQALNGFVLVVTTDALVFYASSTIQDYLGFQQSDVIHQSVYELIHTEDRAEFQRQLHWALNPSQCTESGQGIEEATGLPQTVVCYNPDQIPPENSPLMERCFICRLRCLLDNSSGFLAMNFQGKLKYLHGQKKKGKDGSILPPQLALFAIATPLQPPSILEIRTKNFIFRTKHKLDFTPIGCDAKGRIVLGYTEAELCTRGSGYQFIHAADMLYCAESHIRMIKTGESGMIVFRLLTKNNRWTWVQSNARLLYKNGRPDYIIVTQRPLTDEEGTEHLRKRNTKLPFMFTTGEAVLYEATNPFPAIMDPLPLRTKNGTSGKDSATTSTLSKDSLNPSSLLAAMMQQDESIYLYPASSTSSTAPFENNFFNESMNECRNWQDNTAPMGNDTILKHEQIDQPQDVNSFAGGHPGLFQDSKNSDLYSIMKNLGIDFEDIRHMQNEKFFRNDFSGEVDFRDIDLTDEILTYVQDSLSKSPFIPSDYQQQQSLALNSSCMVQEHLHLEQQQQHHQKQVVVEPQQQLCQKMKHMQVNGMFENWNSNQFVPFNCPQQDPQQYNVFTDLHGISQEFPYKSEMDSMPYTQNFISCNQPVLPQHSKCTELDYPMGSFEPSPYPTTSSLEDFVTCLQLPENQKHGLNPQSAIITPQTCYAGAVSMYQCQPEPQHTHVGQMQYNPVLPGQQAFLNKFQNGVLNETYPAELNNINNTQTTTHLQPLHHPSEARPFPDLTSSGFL
Chain of Peroxisome proliferator-activated receptor gamma (Homo sapiens) (P37231 whole entry, looked up): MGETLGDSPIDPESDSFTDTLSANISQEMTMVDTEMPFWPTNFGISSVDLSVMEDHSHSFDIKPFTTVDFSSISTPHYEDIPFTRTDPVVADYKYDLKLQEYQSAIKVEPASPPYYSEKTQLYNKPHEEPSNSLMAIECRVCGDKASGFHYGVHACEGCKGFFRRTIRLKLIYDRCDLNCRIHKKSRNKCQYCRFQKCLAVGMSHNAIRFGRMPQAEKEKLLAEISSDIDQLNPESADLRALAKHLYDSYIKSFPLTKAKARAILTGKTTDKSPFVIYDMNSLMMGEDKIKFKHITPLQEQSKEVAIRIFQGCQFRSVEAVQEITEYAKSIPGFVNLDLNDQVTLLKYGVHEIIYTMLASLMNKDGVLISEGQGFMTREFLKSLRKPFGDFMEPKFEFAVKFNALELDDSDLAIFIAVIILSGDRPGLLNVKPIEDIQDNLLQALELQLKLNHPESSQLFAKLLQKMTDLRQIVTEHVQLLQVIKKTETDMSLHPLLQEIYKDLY

O=C1O[C@@H]2[C@@H](O)[C@H](O)O[C@@H]2[C@H]1O
inactive: Potency [1] | Potency [2] | Potency [3] | outcome [4] | Potency [5] | outcome [6] | Potency [7] | outcome [8] | outcome [9] | outcome [10] | outcome [11] | outcome [12] | Potency [13] | Potency [14] | Potency [15] | outcome [16] | outcome [17] | outcome [18]

NNc1nnc(NN)c2ccccc12
active: Potency [2] 29.8 µM
inactive: Potency [1] | Potency [3] | outcome [4] | Potency [5] | outcome [6] | Potency [7] | outcome [8] | outcome [9] | outcome [10] | outcome [11] | outcome [19] | outcome [12] | outcome [20] | Potency [15] | outcome [18]

COc1nccnc1NS(=O)(=O)c1ccc(N)cc1
inactive: Potency [1] | Potency [2] | Potency [3] | outcome [4] | Potency [5] | outcome [6] | Potency [7] | outcome [8] | outcome [9] | outcome [10] | outcome [19] | outcome [12] | outcome [20] | Potency [13] | Potency [15] | outcome [16] | outcome [17] | outcome [18]

CC(CC=O)CCCC(C)(C)O (stereo not given)
inactive: Potency [1] | Potency [2] | Potency [3] | outcome [4] | Potency [5] | outcome [6] | Potency [7] | outcome [8] | outcome [9] | outcome [10] | outcome [19] | outcome [20] | Potency [14] | outcome [17]

CC1COc2ccccc2N1 (stereo not given)
inactive: Potency [1] | Potency [3] | outcome [4] | Potency [5] | outcome [6] | Potency [7] | outcome [8] | outcome [9] | outcome [10] | outcome [11] | outcome [19] | outcome [12] | outcome [20] | Potency [14] | outcome [16] | outcome [17]
active: Potency [2] 0.969 µM

O=S(O)(O)=S
inactive: activity change, negative = cytotoxicity [1] 0.159% [at 8.47 µM] | activation [2] -4.49% [at 8.47 µM] | viability change, negative = cytotoxic [3] -5.98% [at 8.47 µM] | activation [4] 0.645% [at 7.08 µM] | ratio activity, negative = inhibition [5] 10.9% [at 5.95 µM] | activity change, negative = cytotoxicity [6] -0.949% [at 5.95 µM] | activation [7] -7.19% [at 8.36 µM] | viability change, negative = cytotoxic [8] 2.86% [at 8.36 µM] | activity change, negative = cytotoxicity [9] 5.21% [at 5.95 µM] | activation [10] -0.665% [at 5.95 µM] | activity change, negative = cytotoxicity [11] 0.0962% [at 5.95 µM] | activation [19] 0.0872% [at 5.95 µM] | viability change, negative = cytotoxic [12] -0.861% [at 6.26 µM] | ratio activity, negative = inhibition [20] 3.14% [at 6.26 µM] | viability change, negative = cytotoxic [14] 3.63% [at 5.95 µM] | activity change, negative = cytotoxicity [16] 6.74% [at 5.95 µM]

CCCCCCCCCCl
inactive: Potency [1] | Potency [2] | Potency [3] | outcome [4] | Potency [5] | outcome [6] | Potency [7] | outcome [8] | outcome [9] | outcome [10] | outcome [11] | outcome [12] | Potency [13] | Potency [14] | Potency [15] | outcome [17] | outcome [18]

OCCCCC(O)CO (stereo not given)
inactive: Potency [1] | Potency [2] | Potency [3] | outcome [4] | Potency [5] | outcome [6] | Potency [7] | outcome [8] | outcome [9] | outcome [10] | outcome [19] | outcome [12] | outcome [20] | Potency [13] | Potency [14] | Potency [15] | outcome [16] | outcome [17] | outcome [18]
